Screening results deposited in PubChem by Buhrlage Lab, Dana-Farber Cancer Institute and Novartis Institutes for BioMedical Research (Cambridge, Mass).
Most compounds without a hit are left out; they make up all but 12% or so of the library.
USP17 block: inhibitors of human USP17 deubiquitinase | inhibition, % at 50 µM | purified USP17, Ub-rhodamine cleavage fluorescence, 3 h | Ubiquitin carboxyl-terminal hydrolase 17-like protein 5 (Homo sapiens), A8MUK1 | 47,000 compounds, 6.5% hits
Target sequence (A8MUK1 whole entry, looked up): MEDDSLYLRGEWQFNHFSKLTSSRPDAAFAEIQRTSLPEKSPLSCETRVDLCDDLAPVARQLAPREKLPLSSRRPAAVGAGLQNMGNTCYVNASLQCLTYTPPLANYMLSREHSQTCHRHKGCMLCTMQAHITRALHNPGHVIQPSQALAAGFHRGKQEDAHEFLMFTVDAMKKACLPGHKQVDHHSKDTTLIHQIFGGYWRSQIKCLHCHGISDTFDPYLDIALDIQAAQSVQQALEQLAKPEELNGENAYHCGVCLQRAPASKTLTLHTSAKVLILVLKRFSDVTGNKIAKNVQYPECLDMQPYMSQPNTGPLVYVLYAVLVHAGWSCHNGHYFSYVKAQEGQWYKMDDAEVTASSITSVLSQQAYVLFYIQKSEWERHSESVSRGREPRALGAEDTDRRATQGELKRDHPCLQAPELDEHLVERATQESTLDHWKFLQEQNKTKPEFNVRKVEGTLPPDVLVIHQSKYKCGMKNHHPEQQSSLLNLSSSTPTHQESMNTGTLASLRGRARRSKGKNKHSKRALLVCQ
USP30 block: inhibitors of human USP30 deubiquitinase; Ubiquitin carboxyl-terminal hydrolase 30 (Homo sapiens), Q70CQ3; purified USP30, Ub-rhodamine cleavage fluorescence; inhibition, % at 25 µM; 47,000 compounds, 5.3% hits
USP8 inh: inhibitors of human USP8 deubiquitinase; Ubiquitin carboxyl-terminal hydrolase 8 (Homo sapiens), P40818; purified USP8, Ub-rhodamine cleavage fluorescence, 30 min; inhibition, % at 20 µM; 47,000 compounds, 4.2% hits; AID 1645853, 2021
Each line names hits and unclear results; the compound was inactive in the other large screens. Cut-off read from the data, not from the text of the source: active = inhibition above about 30%; inactive = the rest.

N#Cc1c2n(c(=O)n(CCOc3ccccc3F)c1=O)CCC2	USP8 inh 33
CN(Cc1ccccc1)S(=O)(=O)c1ccc2[nH]c(=O)[nH]c2c1	USP17 block 37
Cc1ccccc1CSCCC(=O)NCCc1ccc(Cl)cc1	none
O=C(Cc1ccc(Cl)cc1)Nc1nc(-c2ccc(F)cc2)ns1	none
COc1ccc(C2(C(=O)N3CCC4(CC3)NC(=O)c3ccccc3N4)CCCC2)cc1	none
CSc1nc2ncc3c(=O)n(CCc4ccccc4)ccc3n2n1	USP17 block 62, USP30 block 44
COc1ccc2c(=O)c3c(oc2c1)C(=O)N(CCN1CCOCC1)C3c1cccc(F)c1 (stereo unspecified)	none
Cc1ccccc1-n1ccc2nc(N3CCCC3)ncc2c1=O	none
COc1ccc(CC(=O)Nc2ccccc2C(=O)Nc2ccc(OC)cc2)cc1	none
COc1ccc(-c2nc(C)c(C(=O)NCc3ccc(S(N)(=O)=O)cc3)s2)cc1	USP17 block 57
Cn1c(C(=O)NCCc2c[nH]c3ccccc23)cc2sccc21	none
Cc1cc(-c2ncc[nH]2)nc(C2CCN(Cc3cncs3)CC2)n1	none
Cc1nn(-c2ccc(Cl)cc2)c2[nH]c(=O)c(CNc3ccc(C(C)(C)C)cc3)cc12	USP17 block 39.4
CCOc1ccccc1CNC(=O)C1CCCN(c2nc3ccccc3[nH]2)C1 (stereo unspecified)	none
COc1cccc(CCN2C[C@@]34CN(C(=O)C5CCC5)C[C@@H](C[C@@H]3S2(=O)=O)O4)c1	none
CCCc1cc(=O)oc2cc(OCC(=O)NCc3ccccn3)ccc12	USP17 block 61, USP30 block 60
COc1ccc(NC(=O)c2ccccc2OCC(=O)Nc2ccccc2C(F)(F)F)c(C)c1	USP17 block 79, USP8 inh 52
NC(=O)C1CNCCN1C(=O)CC1CCCCC1 (stereo unspecified)	none
CCOc1ccccc1NC(=O)CCn1cnc2ccccc2c1=O	none
Cn1ncc2c1CCCN(C(=O)c1cc(F)cc(F)c1)C2	none
COc1ccc(CNC(=O)[C@H](CCSC)NC(=O)N2CCn3c2nc2ccccc23)cc1	USP30 block 44
CCc1nccn1Cc1nc(-c2ccc(C)cc2)no1	none
Cn1ccnc1CN1CCC2(CC1)CN(c1cccnc1)c1ccccc12	none
CCc1ccc(NC(=O)C(C)OC(=O)c2cc3ccccc3cc2O)cc1 (stereo unspecified)	none
O[C@H]1[C@H](NCc2ccccc2)[C@@H](c2cccnc2)C[C@H]1O	none
Cc1ccn2c(/C=C(\C#N)c3cccc(C(F)(F)F)c3)c(-c3ccc(Cl)cc3)nc2c1	none
CC(C)(C)C(=O)Nc1ccc(C(=O)Nc2cccc(-c3nnc(-c4ccccc4)o3)c2)cc1	USP17 block 44, USP30 block 55
O=C(NCc1ccco1)c1ccc2c(=O)nc3c(-c4ccccc4F)n[nH]n3c2c1	none
CCC(=O)Nc1nc2cc(NC(=O)Nc3ccc(C)cc3)ccc2s1	USP30 block 42, USP8 inh 47
Cc1cccc(N2CCN(C(=O)CCn3c(=O)[nH]c4ccccc4c3=O)CC2)c1C	USP17 block 46, USP30 block 36
COc1cccc(CNC(=O)C2CCCN(c3nnc(N4CCCC4=O)s3)C2)c1OC (stereo unspecified)	none
O=c1c2c(-c3ccc(Cl)cc3)csc2ncn1CCc1ccccc1	none
COc1cc(O)c2c(c1C)C(C)(C(C)=O)OC2=O (stereo unspecified)	none
COc1ccc(CN(Cc2ccc3c(c2)CCO3)C2CC2)cc1	none
Cc1nnc(NCc2cccnc2)c2c1nnn2Cc1ccc(F)cc1	none
C=C(C)[C@H]1O[C@H]2CC[C@@]3(C)[C@@](O)(CC[C@H]4Cc5c([nH]c6cc7c(cc56)C[C@H]5C7=CC(C)(C)OC5(C)C)[C@@]43C)C2=C[C@H]1O	none
Cc1ccc(N2CC(CNS(=O)(=O)c3cccc(F)c3)CC2=O)cc1 (stereo unspecified)	none
FC(F)(F)c1nc2ccccc2nc1Sc1ccccc1Cl	none
O=C(CC1SCCNC1=O)Nc1cccc2ccccc12 (stereo unspecified)	none
CCc1ccccc1Nc1cc(C(=O)N2CCN(c3ccccn3)CC2)c2ccccc2n1	none
NC(=O)C(OC(=O)CSc1ccccc1)c1ccccc1 (stereo unspecified)	USP30 block 32
COCCCN1Cc2cc3cc(OC)ccc3nc2OCC1=O	none
O=C(COc1cc2oc(=O)c3c(c2cc1Cl)CCC3)N1CCCC1	none
CC(=O)Nc1cc(-c2cccc(O)c2)cn2c(-c3cnn(C)c3)cnc12	USP17 block 61, USP30 block 36
Cc1cc(-c2nnc(C3CCC3)o2)c(C)n1CC(=O)NCc1ccccc1	none
Cc1ccc(C(=O)Nc2c(C(=O)N3CCN(c4ccccc4)CC3)[nH]c3ccccc23)cc1	USP17 block 34
CCNS(=O)(=O)c1ccc(-c2ccc(-n3cnnn3)cc2)cc1	none
O=C(Nc1cc(=O)[nH]c2nc(COc3ccccc3)nn12)c1ccc(F)cc1	none
Cc1cccc(N2CCn3c2nc2c3c(=O)n(CCN3CCOCC3)c(=O)n2C)c1	USP30 block 38
Oc1sc(C=Nc2cc(Cl)ccc2Cl)c2ccccc12	USP17 block 54, USP8 inh 47
Cc1ccc(-n2nc(C(=O)Nc3ccc(C)cn3)c3ncn(C)c(=O)c32)cc1	USP17 block 74.8, USP8 inh 72.0
Cc1cc(C)c(NC(=O)c2ccc(NS(=O)(=O)c3ccccc3)cc2)c(C)c1	none
CCC(=O)c1cn(CC(=O)NCCOc2ccc(Cl)cc2)c2ccccc12	none
COc1ccc(NC(=O)c2cn(C)nc2S(=O)(=O)N2CCCCC2)cc1	none
Cc1ccc([C@@H]2c3c(C)nn(-c4ccc(C)cc4)c3NC(=O)[C@H]2NC(=O)c2ccccc2)cc1	none
Cc1cccc(NC(=O)COc2coc(CN3CCc4ccccc4C3)cc2=O)c1	USP8 inh 35
O=C(c1cc(-c2ccn(-c3ccccc3)n2)n2ccccc12)N1CCC(O)CC1	none
COc1ccc(NC(=O)c2c(C)oc3nc[nH]c(=O)c23)cc1Cl	none
O[C@H]1[C@H](NCC2CCCC2)[C@@H](c2ccncc2)C[C@H]1O	none
Cn1c(=O)c2c(ncn2CC(=O)OCC(=O)Nc2cccc(Cl)c2)n(C)c1=O	none
O=C(NCCc1cccnc1)c1nc(-c2cn(-c3nccs3)cn2)n2ccccc12	USP17 block 45
CC(C)n1nnc2cc(S(=O)(=O)N3CCCC(C(=O)N4CCCC4)C3)ccc21 (stereo unspecified)	none
COc1ccc(-c2c(C)nn3c(N4CCCC(O)C4)cc(C)nc23)cc1 (stereo unspecified)	none
CC(C)n1cnc2c(-c3ccccc3)cn(CC(=O)NCc3ccccc3)c2c1=O	USP17 block 35.7
O=C(COc1ccccc1F)N1CCSc2ccc(Cl)cc21	USP17 block 32, USP30 block 34
O=C(NC1CCCCCC1)c1ccc(N2CCOc3ccccc32)s1	none
CCOc1ccc(-c2csc3ncn(CC(=O)NCc4ccccc4)c(=O)c23)cc1	USP17 block 36.7
Cn1ccc2c(cc(C(=O)NC3CCN(Cc4ccccc4)CC3)n2C)c1=O	none
